This is part of a sample that, as a whole, favours compounds with a hit. Of some 83,000 tested, about 20% had one in any assay.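 Cells were grown in 96-well plates and exposed to the test compound at a single concentration for 48 hours; results are reported as percent growth, with values below 10 considered active.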 A number with no mark means an inactive call. The source made the active and inactive calls.

Common to all, as to assay: NCI-60 one-dose screen, 48 h (100 = growth as untreated, 0 = no growth, -100 = all killed)
One experiment has as its system NCI-H23 lung. The following applies: 10 µM unless noted.
Another experiment deals with NCI-H226 lung. The conditions noted are these: 10 µM unless noted.
For a further experiment, the system named is NCI-H322M lung. The conditions noted are these: 10 µM unless noted.
In the next experiment the test system is HOP-62 NSCLC. The following applies: 10 µM unless noted.
For a further experiment, the system named is NCI-H460 lung. The conditions noted are these: 10 µM unless noted.
The test system of a further experiment is HOP-92 NSCLC. The conditions noted are these: 10 µM unless noted.
For another experiment, the system named is NCI-H522 lung. The following applies: 10 µM unless noted.
Another experiment deals with 786-0 renal. The following applies: 10 µM unless noted.
The test system of the next experiment is COLO 205 colon. The following applies: 10 µM unless noted.
Another experiment deals with DU-145 prostate. The following applies: 10 µM unless noted.
The test system of another experiment is K-562 leukemia. The conditions noted are these: 10 µM unless noted.
Another experiment concerns MALME-3M melanoma. The following applies: 10 µM unless noted.
A further experiment has as its system MDA-MB-231 breast. The following applies: 10 µM unless noted.
A further experiment relates to RXF 393 renal. The following applies: 10 µM unless noted.
In a further experiment the test system is SF-268 CNS. The following applies: 10 µM unless noted.
A further experiment has as its system SF-295 CNS. The conditions noted are these: 10 µM unless noted.
A further experiment relates to SF-539 CNS. The conditions noted are these: 10 µM unless noted.
In a further experiment the test system is UACC-257 melanoma. The following applies: 10 µM.
A further experiment relates to M14 melanoma. The following applies: 10 µM unless noted.

As to `CCOC(=O)C1=C(C)Nc2nc3ccccc3n2C1c1cccc(Br)c1` (centres undefined), the growth is 86.7% in the experiment with NCI-H23 lung; 102% in the experiment on NCI-H226 lung; 97.6% in the experiment with NCI-H322M lung; 74.3% in the experiment with HOP-62 NSCLC; 89.2% in the experiment with NCI-H460 lung; 99.3% in the experiment on HOP-92 NSCLC. The growth is 37.1% in the experiment with NCI-H522 lung; 93.5% with 786-0 renal; 81.6% in the experiment on COLO 205 colon; 93.3% in the experiment on DU-145 prostate; 29.9% with K-562 leukemia; 51.9% with MALME-3M melanoma. The growth is 79% with MDA-MB-231 breast; 99.7% in the experiment with RXF 393 renal; 94.7% in the experiment on SF-268 CNS; 60.7% in the experiment with SF-295 CNS; 85.8% with SF-539 CNS; 87.1% in the experiment on UACC-257 melanoma. Further, the growth in the experiment on M14 melanoma was 63.4%.
Take `CN1CCN(c2ccc(C(=O)Nc3cccc(-c4cn(-c5ccc(S(N)(=O)=O)cc5)nn4)c3)cc2C(F)(F)F)CC1`: the growth is 82.2% in the experiment with NCI-H23 lung; 96.8% in the experiment with NCI-H226 lung; 72% in the experiment on NCI-H322M lung; 85.7% with HOP-62 NSCLC; 78.8% in the experiment on NCI-H460 lung; 56.4% in the experiment on HOP-92 NSCLC. The growth is 90.2% in the experiment with NCI-H522 lung; 52.5% with 786-0 renal; 85.3% in the experiment with COLO 205 colon; 92.5% with DU-145 prostate; 9.33% (active) with K-562 leukemia; 71.4% in the experiment on MALME-3M melanoma. For the same molecule, the growth with MDA-MB-231 breast is 63.6%; in the experiment on RXF 393 renal it was 6.63% (active); with SF-268 CNS it was 82.9%; in the experiment on SF-295 CNS, 90.4%; in the experiment with SF-539 CNS, 46.2%; with UACC-257 melanoma it was 95.8%. The growth in the experiment on M14 melanoma was 82.2%.
Regarding `CN1CCN(Cc2ccc(NC(=O)c3cncc(C#Cc4cnc5ccc(NC6CCOCC6)nn45)c3)cc2C(F)(F)F)CC1`, the growth in the experiment with NCI-H23 lung is -52.9% (active); with NCI-H226 lung, -53.1% (active); in the experiment with NCI-H322M lung, -20% (active); with HOP-62 NSCLC, -0.603% (active); in the experiment with NCI-H460 lung, -81.4% (active); in the experiment on HOP-92 NSCLC, -29.2% (active). Also, the growth was -68.5% (active) in the experiment with NCI-H522 lung; -88.3% (active) with 786-0 renal; -90.6% (active) in the experiment with COLO 205 colon; -95.2% (active) in the experiment on DU-145 prostate; -12.8% (active) in the experiment with K-562 leukemia; -86.5% (active) in the experiment on MALME-3M melanoma. In addition, the growth was -71.9% (active) in the experiment on MDA-MB-231 breast; -93.8% (active) with RXF 393 renal; -47.5% (active) in the experiment with SF-268 CNS; -85.2% (active) in the experiment with SF-295 CNS; -92.1% (active) in the experiment with SF-539 CNS; -13.9% (active) with UACC-257 melanoma. Also, the growth in the experiment with M14 melanoma is -97.2% (active).
Consider `O=C(NNc1nc2cc(F)c(F)cc2n2cccc12)c1ncccn1`, for which the growth with NCI-H23 lung was 20.3%; in the experiment on NCI-H226 lung, 14%; with NCI-H322M lung it was 28.7%; in the experiment on HOP-62 NSCLC, 19.9%; with NCI-H460 lung, 10.6%; with HOP-92 NSCLC it was 68.1%. Moreover, the growth in the experiment with NCI-H522 lung is 13.7%; with 786-0 renal it was 8.17% (active); with COLO 205 colon, 20.5%; in the experiment on DU-145 prostate, 26.8%; in the experiment with K-562 leukemia, 20.8%; with MALME-3M melanoma, 32.7%. Further, the growth with MDA-MB-231 breast was 42.1%; with RXF 393 renal, 48.8%; in the experiment on SF-268 CNS it was 17.3%; in the experiment with SF-295 CNS, 14.7%; with SF-539 CNS, 10.9%; with UACC-257 melanoma, 14.5%. Also, the growth with M14 melanoma is 1.46% (active).
`Cn1cc(-c2nn3cc(-c4cccnc4)nc3s2)c2cc(F)ccc21`: the growth was 93.9% in the experiment with NCI-H23 lung; 75% in the experiment with NCI-H226 lung; 87.8% in the experiment on NCI-H322M lung; 71.6% in the experiment with HOP-62 NSCLC; 94.2% in the experiment with NCI-H460 lung; 60.5% in the experiment on HOP-92 NSCLC. In addition, the growth was 70.2% with NCI-H522 lung; 110% in the experiment on 786-0 renal; 98.1% with DU-145 prostate; 70.3% in the experiment with MALME-3M melanoma; 67% with MDA-MB-231 breast; 103% with RXF 393 renal. In addition, the growth is 112% with SF-268 CNS, 92.5% with SF-295 CNS, 80.3% with SF-539 CNS and 84.8% in the experiment with M14 melanoma.
Turning to `CCOC(=O)c1nn(-c2ccccc2)c(=O)c2c(N)c(C#N)c(-c3cccs3)cc12`, the growth with NCI-H23 lung was 69.4%; in the experiment with NCI-H226 lung it was 60%; in the experiment on NCI-H322M lung, 91.4%; with HOP-62 NSCLC it was 80.4%; in the experiment on NCI-H460 lung it was 92.9%; with HOP-92 NSCLC it was 61.3%. Also, the growth is 83.8% in the experiment on NCI-H522 lung; 41.4% in the experiment on 786-0 renal; 88.3% in the experiment on DU-145 prostate; 87.5% with K-562 leukemia; 88.4% with MALME-3M melanoma; 76.5% with MDA-MB-231 breast. Besides, the growth is 59.9% in the experiment on RXF 393 renal; 85.5% with SF-268 CNS; 64.4% with SF-295 CNS; 57.2% in the experiment with SF-539 CNS; 93.5% in the experiment with UACC-257 melanoma; 94.4% with M14 melanoma.
With `COc1cc(/C=N/n2cnc3oc(-c4ccccc4)cc3c2=N)cc(CN2CCCCC2)c1O`, the growth in the experiment on NCI-H23 lung was -56.4% (active); in the experiment on NCI-H226 lung, -3.78% (active); in the experiment on NCI-H322M lung, -1.45% (active); with HOP-62 NSCLC, -39.2% (active); with NCI-H460 lung, -72.7% (active); with HOP-92 NSCLC it was 86.2%. For the same molecule, the growth was -42.2% (active) in the experiment with NCI-H522 lung; -79.5% (active) with 786-0 renal; 11.7% in the experiment with COLO 205 colon; -82.8% (active) in the experiment on DU-145 prostate; 3.54% (active) with K-562 leukemia; -81% (active) in the experiment on MALME-3M melanoma. In addition, the growth in the experiment on MDA-MB-231 breast was -73.4% (active); with RXF 393 renal, -66.7% (active); with SF-268 CNS, -66.9% (active); in the experiment with SF-295 CNS, -96% (active); in the experiment on SF-539 CNS it was -87.9% (active); in the experiment with UACC-257 melanoma it was -27% (active). In addition, the growth in the experiment on M14 melanoma is -83.5% (active).

For the origin of these results see PubChem BioAssay (NCI).
